Source: PubChem BioAssay
D1 allo mod: D1 CRE-luciferase signal change, two-sided – cell-based, HEK293 D1, dopamine EC30, D1 allosteric modulator project, primary screen. D(1A) dopamine receptor (Homo sapiens), P21728. B-score at 10 µM. 5.9% of 58,000 active. dopamine EC30 potentiation; actives deviate in either direction;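 active = luminescence count or its row- and column-corrected plate score outside the 99.7% band of the plate's sample wells, on either side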
Target sequence (P21728 whole entry, looked up): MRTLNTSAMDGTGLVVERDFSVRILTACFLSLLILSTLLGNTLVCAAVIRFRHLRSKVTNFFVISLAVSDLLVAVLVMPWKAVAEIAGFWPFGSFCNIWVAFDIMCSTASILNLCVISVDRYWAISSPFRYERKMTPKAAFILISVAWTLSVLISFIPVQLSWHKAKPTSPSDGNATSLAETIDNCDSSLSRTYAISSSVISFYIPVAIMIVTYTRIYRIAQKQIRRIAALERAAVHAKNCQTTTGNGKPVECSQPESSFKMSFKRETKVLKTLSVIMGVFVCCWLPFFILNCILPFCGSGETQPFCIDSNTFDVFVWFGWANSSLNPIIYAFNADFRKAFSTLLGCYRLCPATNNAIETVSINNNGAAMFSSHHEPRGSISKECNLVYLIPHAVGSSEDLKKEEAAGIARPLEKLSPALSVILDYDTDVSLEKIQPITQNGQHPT
mHtt clearance: clearance of mutant huntingtin inclusions, primary screen, imaging, HeLa Exon1htt(103Q)mCFP, confocal imaging. aggregate imaging; zero = plate's median compound well. inhibition, % at 1.5 µM. 0.42% of 47,000 active;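 active = inhibition of aggregate fluorescence above about 70%, also judged a hit by eye on the cell image, limit read from the data, passing the limit was not always enough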;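 note: cells exposed to compound for three days before fixation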
M1 antag: antagonists of rat M1 muscarinic receptor. CHO-M1 cells, Fluo-4 calcium, ACh EC80 antagonist mode; hits give low values. B-score at 10 µM. 3.4% of 64,000 active. AID 628, 2007;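 active = calcium fluorescence response, raw or row-and-column corrected B-score, differing from the plate sample mean either way at a set confidence level, mostly lower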
M1 ag: M1 muscarinic receptor agonists, primary screen, CHO-M1 cells, Fluo-4 calcium, agonist mode. 3% of 64,000 active. Fluo-4 calcium fluorescence; hits give high values. B-score at 10 µM. Muscarinic acetylcholine receptor M1;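 active = fluorescence rise, raw or as B-score row- and column-corrected plate score, outside the 99.7% band of its plate's samples, either direction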
An asterisk follows results filed as active; . = no result given. The list is not random: actives were taken first. Their share in the collection is about 9.1%.

SMILES | D1 allo mod | mHtt clearance | M1 antag | M1 ag
COc1ccccc1NC(=O)CN1C(=O)C(C)Oc2ccccc21 (configuration not stated) | -0.15 | -39 | 0.23 | -3.4*
CCOc1ccccc1NC(=O)Cn1nnc(C(=O)Nc2ccc(C)cc2)c1N | -5.3* | . | -0.51 | 0.99
CCOC(=O)c1[nH]c2ccccc2c1NC(=O)C1CCCC1 | 6.9* | . | -0.19 | 0.13
CCOc1ccc(-c2nnn(CC(=O)NCc3ccc(F)cc3)n2)cc1OCC | 1.4 | -28 | -0.031 | -0.067
CC1(C)NC(=O)N(CCOCCSc2ccccc2)C1=O | 0.08 | . | 0.7 | -0.075
CC(=O)N1CCN(c2ccc(NC(=O)c3ccc4c(c3)OCCO4)cc2)CC1 | -0.4 | 46 | -0.8 | 0.37
CN(c1ncc(C(F)(F)F)cc1Cl)n1cc(C(N)=O)c2ccccc2c1=O | . | 4 | . | .
O=C(CSc1nc2ccccc2o1)Nc1nc2c(s1)CCCC2 | -2.4* | . | 0.4 | -0.44
COC(=O)c1c(NC(=O)CN2CCN(C(=O)c3ccco3)CC2)c2cc(C)ccc2n1C | -2.8* | . | 0.55 | 1.1
CCn1c(SCCC(=O)Nc2ccccc2)nnc1-c1ccc(OC)cc1 | -0.5 | -45 | 0.49 | 0.37
CCSc1ccccc1C(=O)Nc1cccnc1 | -0.0011 | 50 | 0.56 | 0.29
COc1cccc(-n2c(SCC(N)=O)nc3c([nH]c4ccccc43)c2=O)c1 | . | . | -0.31 | 0.42
Cc1ccc(S(=O)(=O)NCc2ccc(C(=O)N3CCN(c4ccccn4)CC3)cc2)cc1 | . | 20 | 2.4* | 4
Cc1ccc(Nc2nc(N)nc(CN3CCN(Cc4ccc5c(c4)OCO5)CC3)n2)cc1Cl | -1.2 | -123 | -0.063 | -0.23
O=C(NCC1CCCO1)c1csc2c1CCCCC2 (configuration not stated) | -3.3* | . | 0.46 | -0.64
CC1CCc2cc(F)ccc2N1C(=O)C1(C)CC1(Cl)Cl (configuration not stated) | . | 27 | . | .
CCOc1ccc(-c2nc(-c3ccc(OC)c(OC)c3)no2)cc1OCC | -0.4 | . | -0.042 | 0.24
CCCc1nnc(SCc2ccc(OC)cc2)n1N | 0.49 | . | 0.028 | -0.71
COCc1[nH]nc2c1C(c1ccccc1OC)C(C#N)=C(N)O2 (configuration not stated) | -1.9 | . | 0.45 | -0.77
COc1ccc(C(=O)Nc2cccc(C(C)=O)c2)cc1OC | . | . | -0.2 | -2.3
Cc1[nH]c(=O)[nH]c(=O)c1S(=O)(=O)N1c2ccc(F)cc2CCC1C (configuration not stated) | -0.3 | -16 | -0.017 | 0.036
Cc1cc(C)n(C(=O)c2ccc(NC(=O)CC(C)C)cc2)n1 | -0.54 | 90* | 1.1 | -0.74
Cc1ccccc1C(=O)c1ccc2c(c1)n(C)c(=O)n2C | . | -18 | 0.39 | 0.0021
COc1ccc(CNC(=O)CS(=O)Cc2nc(-c3ccccc3C)oc2C)cc1 (configuration not stated) | -1.3 | . | 0.051 | -0.021
Cc1sc2nc(SCC(=O)NCc3ccco3)n(C)c(=O)c2c1C | -2.6* | . | -0.54 | -0.17
SMILES | D1 allo mod | mHtt clearance | M1 antag | M1 ag
CCn1c(=O)cc(OCC(=O)N2CCN(C(=O)c3ccco3)CC2)c2ccccc21 | -0.23 | -34 | 0.19 | -1.5
CCCN1C=CC(=C2C(=O)c3ccccc3C2=O)C=C1 | -5.7* | . | 0.06 | -0.43
Cc1ccc2nsnc2c1S(=O)(=O)N(Cc1cc2cccc(C)c2[nH]c1=O)CC1CCCO1 (configuration not stated) | -5.1* | . | -3.2* | 13*
CC(=O)N(C)c1nnc(-c2ccccn2)s1 | . | -69 | . | .
C=CCN=C(C)C1=C(O)CCC1=O | -0.32 | 77* | -0.19 | -0.44
COc1ccc(Cc2nnc(SCC(=O)N3CCN(c4ccccc4)CC3)o2)cc1 | 0.67 | 48 | -0.0076 | -1.5
COc1cc(CCC(=O)OCn2nnc3ccccc3c2=O)cc(OC)c1OC | 0.14 | . | 2.7* | -0.014
O=C(CSc1nc2c(cnn2-c2ccccc2)c(=O)[nH]1)N1CCOCC1 | 0.22 | 28 | -0.81 | 0.56
COc1ccc(C(=O)COc2ccccc2N2C(=O)C3C4C=CC(C4)C3C2=O)cc1 (configuration not stated) | . | -68 | . | .
Brc1ccc2c(c1)c1nc3ccccc3nc1n2CCN1CCOCC1 | 4.3* | . | 0.32 | -0.58
c1ccc(-c2cccc(-c3ccccn3)n2)nc1 | -0.61 | -410 | 0.37 | 0.94
CCCCCn1c(NC2CCCCC2)nc2c1c(=O)[nH]c(=O)n2C | 5.7* | . | -0.054 | 0.33
O=S(=O)(NCCc1ccncc1)c1ccc(S(=O)(=O)N2CCCCCC2)cc1 | 0.14 | . | -1.2 | 0.31
CCc1ccc2nc(NC3=NCN(CCN4CCOCC4)CN3)nc(C)c2c1 | -0.6 | . | -3.3* | -0.058
CCOC(=O)c1cccc(NC(=O)Cn2cnc3c2c(=O)n(C)c(=O)n3C)c1 | -0.002 | 67 | 0.39 | 0.37
CCCOc1ccc(/C=c2\sc3nc(-c4ccco4)nn3c2=O)cc1OCC | 0.97 | . | 0.15 | 25*
CCOC(=O)c1c(C)cc(C)n2c1nc1ccccc12 | . | 10 | . | .
O=C(O)c1cc2nc3c(c(C(F)(F)F)n2n1)CCc1ccccc1-3 | -4.5* | 22 | 0.34 | -0.019
Cc1nc(NC(=O)c2csc3ccccc23)sc1C | -3.4* | . | 0.25 | 0.044
O=c1c2c(nc3cc(-c4ccc(F)cc4)[nH]n13)CCCC2 | -5.3* | . | -0.33 | -0.66
CC(=O)c1c(C)oc(C)c1CSCc1ccc(C(=O)O)o1 | -8.1* | -14 | 0.32 | -0.53
O=S(=O)(NCc1cccnc1)c1ccccc1 | . | 40 | . | .
Cc1nn(Cc2cccc(C(=O)NCC(C)C)c2)c(C)c1Br | . | 57 | . | .
CN(C)c1ccc(NC(=O)CN2CCN(S(=O)(=O)c3cc(Cl)ccc3Cl)CC2)cc1 | -0.69 | 3 | -0.8 | -0.52
CCC(=O)Nc1c(C#N)c2nc3ccccc3nc2n1-c1ccc(C)cc1 | 1.9 | . | 0.42 | 4.3*
SMILES | D1 allo mod | mHtt clearance | M1 antag | M1 ag
COc1ccc2c(c1)C(=NN)c1cc(OC)ccc1-2 | . | -11 | . | .
CCOC(=O)c1sc(NC(=O)c2c(C)nn(Cc3ccccc3)c2C)cc1C | -3.2* | . | -0.46 | 0.71
COc1ccccc1-n1c(=O)oc2ccc(Cl)cc2c1=O | -2.3* | 38 | -1.5 | -2.4
CCCCN(CCCC)Cc1cc2ccccc2c2c1COC2 | . | -20 | . | .
COc1ccc(Cc2nnc3n2N=C(c2cc4ccccc4o2)CS3)cc1OC | 3* | 9 | 0.16 | 2.7
O=C(c1ccco1)N1CCN(C(=O)c2cccc3c2C(=O)N(C2CCCCC2)C3)CC1 | -3.4* | . | . | .
CCn1c(Oc2ccc(Oc3ncc(Cl)cc3Cl)cc2)nc2c1c(=O)n(C)c(=O)n2C | -0.25 | . | 2.3 | -0.81
CN1CCN(c2nc(-c3ccncc3)nc3ccccc23)CC1 | -3.8* | -9 | -0.28 | -0.93
COc1cc2c(cc1NC(=O)CN(C)Cc1nc3ccccc3c(=O)[nH]1)oc1ccccc12 | -2.7* | . | 1.3 | 2
Cc1cc(C(=O)N2CCN(Cc3ccccc3)CC2)on1 | . | 18 | . | .
COc1ccc(-c2nc3c(c(=O)n(C)c(=O)n3C)n2CC2CC(c3ccccc3)=NO2)cc1OC (configuration not stated) | 1.4 | -62 | -0.0017 | 4.7*
CC(Nc1nc(N2CCN(S(C)(=O)=O)CC2)nc2ccccc12)c1ccccc1 (configuration not stated) | -3* | . | -0.15 | -0.0026
Cc1nc2ccccc2c2oc(C(=O)N3CCc4ccccc4C3)cc12 | -0.061 | . | 0.72 | 6*
